This is one part of a sample in which hits are shown more often than they occur.
ERK EGF inh – inhibitors of EGF-stimulated ERK signaling pathway. HEK293-V1b, EGF-stimulated phospho-ERK AlphaScreen. AID 1454. 130,000 compounds, 0.41% hits. Potency, µM (top dose mostly 11.5 µM), for inactives: top-dose activity change, negative = inhibition, actives largely listed as inhibitors; active = well fitted inhibition curve with a large enough effect;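 note: plate controls were stimulated vehicle wells for no effect and unstimulated vehicle basal for full effect; nearly all actives have a fitted effect of over 55% in size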
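HEK293 cells stably expressing V1b receptor, serum-reduced (1% FBS) overnight, pretreated 30 min with compound, then stimulated 5 min with 25 nM EGF; phospho-ERK detected by AlphaScreen SureFire. AC50 from Hill fits, normalized to DMSO and EGF.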
Active calls of the source: *; ! = a repeat was not active; [ ] = another dose, or the depositor's remark. Potency is the fitted concentration of half-maximal effect.

SMILES | ERK EGF inh
CC(C)(C)OC(=O)C1=NOC2(C=CC(=O)C=C2)C1 | -2%
Cc1ccc2c(c1)-c1c(ssc1=S)C(C)(C)N2C(=O)c1ccco1 | 13µM*
O=C(c1ccco1)N1CCC2(CC1)CCN(C(c1ccccc1)c1ccccc1)CC2 | 3%
COc1ccccc1N1CCN(/N=C/c2cccc(OC)c2OC)CC1 | -9%
CCN1/C(=C/c2cc[n+](C)cc2)C=Cc2cc(C)ccc21 | 16µM*
OCCN1CCN(c2nc(NCc3ccco3)c3ccccc3n2)CC1 | 2%
COc1cc(OC)cc(C(=O)NNc2nc3cc4c(cc3s2)OCO4)c1 | 0%
O=C(CCNC(=O)c1ccccc1Cl)Nc1ccc(Br)c(C(F)(F)F)c1 | 28µM*
CCCC1/C(=N/O)CC(c2ccccc2)NC1c1ccccc1 (configuration not stated) | 35µM*
CCCCNc1nc(C)nc2c1nc(-c1ccccc1)n2CC1CCCN1CC (configuration not stated) | 5%
Nc1c[n+](N2CCOCC2)no1 | -14%
CC1COC2=C1C(=O)C(=O)c1c2ccc2c1CCCC2(C)C (configuration not stated) | 27%
CCc1c2c(nc3cccc(OC)c13)OC(CC)C2 (configuration not stated) | -2%
C[C@@]12CC[C@@H]3c4ccc(O)cc4CC[C@H]3[C@H]1C[C@@H](O)[C@H]2O | 4%[25.7 µM]
C/C(=C\CO)CCO | -10%
COc1cccc([C@@H]2Oc3ccc(OC)cc3C[C@H]2OC(=O)NS(=O)(=O)c2ccc(C)cc2)c1 | -5%
COc1cc2c(cc1OC)C1C(=O)c3c(cc4c(c3O)C=CC(C)(C)O4)OC1CO2 (configuration not stated) | -3%
CCOC(=O)N1CCC(=NNc2nc3ccccc3s2)CC1 | 4%[57.5 µM]
O=C(O)c1ccc(NS(=O)(=O)c2ccsc2C(=O)O)c(O)c1 | -6%
O=C(/C=C/c1ccco1)Nc1nc(-c2ccc(F)c(F)c2)cs1 | -6%[57.5 µM]
COc1ccc(-c2nc(-c3ccccc3)oc2Nc2c(C)cccc2C)cc1 | -20%
O=C(O)c1ccc(N[C@@H]2OC[C@@H](O)[C@@H](O)[C@@H]2O)cc1 | -9%
CCN(CC)CC(=O)Nc1cccc2c1C(=O)c1ccccc1C2=O | -8%
CC(=O)CC(C)(C)S(=O)(=O)c1ccc(Oc2ccc(S(=O)(=O)C(C)(C)CC(C)=O)cc2)cc1 | -9%
COC(=O)c1nnc(C(=O)N(C)Cc2ccccc2)c2[nH]c3ccccc3c12 | 0%
SMILES | ERK EGF inh
O=C(Nc1ccc(Cl)c(Cl)c1)Nc1cc(C(=O)NC2CC2)ccc1Cl | 28µM*
Cc1ccc(NC(=O)c2ccncc2)cc1S(=O)(=O)N(C)C | 14%
O[C@@](CCN1CCCCC1)(c1ccccc1)C1CCCCC1 | -2%[25.7 µM]
Cc1noc(C)c1C(=O)N1CCC2(CC1)CCN(c1ccccn1)CC2 | 7%
CCCN1C(=O)/C(=C2\SC(=S)N(c3c(C)n(C)n(-c4ccccc4)c3=O)C2=O)c2ccccc21 | -7%[57.5 µM]
CC(C)OC(=O)[C@@H]1CC[C@H](C)[C@@H](CCCC=O)O1 | -15%
CCOC(=O)C1=C2c3cc(OC)c(OC)cc3CC(C)(C)N2C(=O)C1=O | -6%
O=C1C=C(Nc2ccc(Cl)cc2)CC(c2ccco2)C1 (configuration not stated) | 2%
COC1=C(Nc2ccccc2)C(=O)c2ccccc2C1=O | 14µM*
Cn1c(N2CCOCC2)c(/C=N/O)c2ccccc21 | -16%
CCCCC[C@H](O)/C=C/C=C\CCCCCCCCCC(=O)O | -18%
Cc1ccc2cc(CCNC(=O)C(C)C)c(=O)[nH]c2c1C | -2%
CN1[C@@H]2CC[C@H]1CC(OC(=O)[C@@H](CO)c1ccccc1)C2 (some centres not stated) | 2%[25.7 µM]
CCCCNc1nc(C)nc2c1nc(-c1ccccc1)n2C1CCN(Cc2ccccc2)C1 (configuration not stated) | -6%
COc1ccc(-c2nc3cnc(OC)nc3n(Cc3cccs3)c2=O)cc1 | -4%
CCN1C(=O)S/C(=C/c2cn(C)c3ccccc23)C1=O | 12%
COC[C@H]1O[C@@H](c2c(OC)cc(OC)cc2OC)[C@H](OC)[C@@H](OC)[C@@H]1OC | -3%
Cc1ccc(Nc2nc3ccccc3nc2Nc2c(C)n(C)n(-c3ccccc3)c2=O)cc1 | 8%
O=C(O)c1ccccc1C(=O)Nc1ccc(Br)c(C(F)(F)F)c1 | 2%[57.5 µM]
CCCCCCCCCCCCCCCC(N)=O | -8%
COc1ccc(C(=O)N2CCC3(CC2)CCN(c2ccccc2)CC3)cc1 | 3%
Cc1ccccc1Nc1oc(-c2ccccc2)nc1-c1cccs1 | 0%
Nc1ccccc1C(=O)/C=C/c1ccccc1 | -11%
O=C(Nc1ccc(CN2CCOCC2)cc1)c1ccc(-c2ccc(Cl)cc2Cl)o1 | 25µM*
O=C(N/N=C1\CC2CC=CC12)c1ccccc1Cl (configuration not stated) | -4%
SMILES | ERK EGF inh
COCC1=C2c3ccccc3[C@H](C[N+](=O)[O-])C(C(=O)OC)(C(=O)OC)CC2C2C(=O)N(c3ccccc3)C(=O)C2C1 (some centres not stated) | 5%
CCOC(=O)C1CCN(C2=C(NS(=O)(=O)c3ccc(Cl)cc3)C(=O)c3ccccc3C2=O)CC1 | 32µM*
CC(C)CN1CCC(=O)N([C@H](CSc2ccc(Br)cc2)c2ccccc2)CC1 | -1%[57.5 µM]
C=CC1=C(C)/C(=C/c2[nH]c(Cc3[nH]c(/C=C4\NC(=O)C(C)=C4C=C)c(C)c3CCC(=O)O)c(CCC(=O)O)c2C)NC1=O | 16%
COc1cc(OC)c2c(c1C(CCN1CCOCC1)c1ccc(N(C)C)cc1)OC(=O)CC2c1ccc(N(C)C)cc1 (configuration not stated) | -6%[57.5 µM]
COc1cccc(OCc2ccc(C(=O)NCC3CCCO3)cc2)c1 (configuration not stated) | 4%
CN(C)c1ccnc(-c2cccc(NS(C)(=O)=O)c2)n1 | 16%
Cc1ccc(N=CC2=C(O)CC(c3cccc(Cl)c3)CC2=O)cc1 (configuration not stated) | -6%
CO[C@H]1C=CO[C@@]2(C)Oc3c(C)c(O)c4c(O)c(c(C=NN5CCN(C6CCCC6)CC5)c(O)c4c3C2=O)NC(=O)C(C)=CC=C[C@H](C)[C@H](O)[C@@H](C)[C@@H](O)[C@@H](C)[C@H](OC(C)=O)[C@@H]1C | 8.9µM*
COc1ccc(-c2cc(C(F)F)n3ncc(C(=O)Nc4cc(C)on4)c3n2)cc1 | 28µM*
Cn1cc(/C=C2\SC(=O)N(c3ccc(O)cc3)C2=O)c2ccccc21 | 35µM*
O=C(Nc1cccc(Cl)c1N1CCCCC1)c1ccc(N2CCOCC2)c([N+](=O)[O-])c1 | 6%
CCN(CC)CCCNC1=C(Cl)C(=O)c2ccccc2C1=O | -9%[57.5 µM]
COCCN(CCOC)c1nc(C)nc2c1nc(-c1ccccc1)n2CCCN1CCCCC1C (configuration not stated) | 9%
O=[N+]([O-])c1ccccc1/C=N\N1CCN(c2ccccc2)CC1 | 22µM*
O=C(O)[C@@H](O)[C@@H](O)[C@@H](O)[C@@H](O)C(=O)O (tested in a mixture with another compound) | 8%[25.7 µM]
O=C(NCCO)c1cccc2c1-c1ccccc1C2=O | -3%
